Compound activity: PubChem BioAssay, National Center for Advancing Translational Sciences (NCATS)
In the library only some 2.9% were active in any assay of this set; here they are far more common.
POLK inh – inhibitors of human DNA polymerase kappa | Q9UBT6 | purified Pol kappa, fluorescent DNA synthesis assay, 10 min | Potency, µM (series often up to 107 µM), for inactives: at the top dose activity, negative = inhibition, hits mostly inhibitors | 400,000 tested, 0.53% active; also: potency is read from the fitted curve at half-maximal effect; % is scaled to controls: 0 for no effect and ±100 for the full control effect
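Inhibition of 10 nM Pol kappa is measured by a fluorescent read-out at 0 and 10 min following addition of 50 nM substrate (final), with a 15-min room-temperature compound preincubation.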
Pol iota inh – DNA polymerase iota (human) inhibition. Q9UNA4. Pol iota fluorescent replication assay, 10 min. Potency, µM (series often up to 115 µM), without a hit: top-dose activity, negative = inhibition, hits mostly inhibitors. 390,000 tested, 1% active. AID 588590; also: potency is read from the fitted curve at half-maximal effect
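Fluorescent replication assay read twice, at 0 min and 10 min after adding 50 nM (final) substrate. Enzyme (10 nM) and compounds were first incubated 15 min at room temperature; enzyme-free buffer wells were negative controls.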
POLB inh – DNA polymerase beta (human) inhibition | 340,000 tested, 1.3% active | Pol beta primer extension/strand displacement, fluorescence kinetic | Potency, µM (top dose mostly 114 µM), without a hit: at the highest dose activity change, negative = inhibition, hits mostly inhibitors; also: potency is read from the fitted curve at half-maximal effect; % is scaled to controls: 0 for no effect and ±100 for the full control effect
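Human Pol beta at 10 nM; strand-displacement substrate 50 nM final. Compound exposure 15 min at room temperature before start, reaction 10 min at room temperature.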
Pol eta inh – inhibitors of human DNA polymerase eta. Q9Y253. recombinant Pol eta, fluorescent DNA replication assay. Potency, µM (top dose mostly 114 µM), inactives show top-dose activity change, negative = inhibition, most hits filed as inhibitors. 390,000 tested, 1.2% active; also: potency is read from the fitted curve at half-maximal effect; % is scaled to controls: 0 for no effect and ±100 for the full control effect
Target sequence (Q9Y253 whole entry, looked up): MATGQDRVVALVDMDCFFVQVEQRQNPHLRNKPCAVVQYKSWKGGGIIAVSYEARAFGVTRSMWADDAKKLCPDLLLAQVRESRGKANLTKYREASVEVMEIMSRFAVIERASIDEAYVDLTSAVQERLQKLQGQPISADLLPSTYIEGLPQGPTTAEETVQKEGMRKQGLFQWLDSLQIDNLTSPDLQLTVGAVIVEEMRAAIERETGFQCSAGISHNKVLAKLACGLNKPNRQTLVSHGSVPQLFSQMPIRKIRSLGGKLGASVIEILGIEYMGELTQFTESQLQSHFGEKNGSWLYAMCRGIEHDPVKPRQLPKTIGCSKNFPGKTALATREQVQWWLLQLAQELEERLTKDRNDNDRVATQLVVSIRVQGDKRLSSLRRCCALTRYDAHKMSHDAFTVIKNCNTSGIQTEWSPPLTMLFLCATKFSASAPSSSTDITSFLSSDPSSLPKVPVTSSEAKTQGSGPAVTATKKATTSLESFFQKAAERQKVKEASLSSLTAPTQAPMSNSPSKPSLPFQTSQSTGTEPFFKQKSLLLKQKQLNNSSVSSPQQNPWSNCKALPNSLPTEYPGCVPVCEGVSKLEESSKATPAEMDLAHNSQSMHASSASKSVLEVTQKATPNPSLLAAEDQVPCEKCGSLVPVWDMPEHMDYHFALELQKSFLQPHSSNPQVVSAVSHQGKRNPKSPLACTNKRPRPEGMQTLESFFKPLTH
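Pol eta at 10 nM preincubated with compounds 15 min at room temperature; reaction started with fluorescent substrate (50 nM final) and read kinetically at 0 and 10 min.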
PI5P4K alpha inh – inhibitors of human PI5P4K alpha; P48426; PI5P4Kalpha enzyme, ADP-Glo luminescence, 60 min; stronger effect = lower value; max response, %; 330,000 tested, 1.2% active; AID 652105; active = max response of -50% or lower; inconclusive = between -30% and -50%; inactive = -30% or higher; also: value at the top dose of about 77 µM; % is scaled to controls: 0 for no effect and ±100 for the full control effect
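Human PI5P4Kalpha with substrate in 0.038 M HEPES pH 7.4, 0.28 mM EGTA, 0.1% CHAPS, 5% DMSO; reaction started with 5 microM ATP (final), 60 min at room temperature. ADP formed read by ADP-Glo luminescence.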
12-LOX inh – inhibitors of human 12S-lipoxygenase ALOX12; P18054; purified 12hLO, xylenol orange hydroperoxide absorbance; Potency, µM (highest dose often 108 µM), inactives show top-dose activity change, negative = inhibition, actives largely listed as inhibitors; 580,000 tested, 1.1% active; AID 1671190; also: potency is read from the fitted curve at half-maximal effect; % is scaled to controls: 0 for no effect and ±100 for the full control effect
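Hydroperoxide product was detected by ferrous iron/xylenol orange as the 573 to 405 nm absorbance ratio. Arachidonic acid at 40 uM (final) was turned over for 30 min at room temperature by 150 nM human 12hLO, pH 7.0 Hepes buffer, after 15 min compound preincubation.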
* marks the source's active call; other numbers are inactive results; ! = repeats disagree; [ ] = another dose, or the depositor's remark. Unless noted, calls follow the shape of the dose curve; as a rule, active = well fitted inhibition curve with a large enough effect; inconclusive = small, poorly fitted or top-dose-only effect, or another doubt; inactive = no such curve, though single readings can be large or run the other way.

S=C(NCCN1CCOCC1)N1CCN(c2cccc(Cl)c2)CC1 was read as POLK inh -20%, Pol iota inh 62%, POLB inh 23%, Pol eta inh 1%, PI5P4K alpha inh 2 and 12-LOX inh 5.6µM*.
Cn1c2ccccc2c2ccc3c(c21)C(=O)C=CC3=O was read as POLK inh -24%, Pol iota inh 54%, Pol eta inh inconclusive, PI5P4K alpha inh -72* and 12-LOX inh inconclusive.
For O=c1c(N2CCc3ccccc3C2)csc2ccc(Br)cc12 the results were POLK inh -5%[60.1 µM], Pol iota inh 15%, POLB inh -11%, Pol eta inh -7% and 12-LOX inh 40µM*.
`Cc1ccccc1N1CC(C(=O)Nc2nnc(SCc3ccccn3)s2)CC1=O` (configuration not stated) gave POLK inh -27%, Pol iota inh inconclusive, POLB inh 79µM*, Pol eta inh 50µM*, PI5P4K alpha inh inconclusive and 12-LOX inh 432%.
Cc1nn2c(c1-c1cccnc1N1CCOCC1)N(CCc1ccccc1)CCC2 was read as 12-LOX inh 20µM*.
`CCOc1cc(/C=C2\C(=N)N3N=C(S(=O)(=O)CC)SC3=NC2=O)ccc1OC(=O)c1ccco1` gave POLK inh -4%, Pol iota inh -4%, POLB inh -47%, Pol eta inh inconclusive, PI5P4K alpha inh inconclusive and 12-LOX inh inconclusive.
For Cc1oc(-c2ccccc2)nc1C(=O)NCC(=O)Nc1ccccc1Br the results were 12-LOX inh -1%.
For Cc1ccc(-n2c(COc3cccc(C)c3)n[nH]c2=S)cc1 the results were POLK inh 6%, Pol iota inh 11%, POLB inh -23%, Pol eta inh -5%, PI5P4K alpha inh 2 and 12-LOX inh inconclusive.
`Cc1nc(Nc2cnc(/C=C/c3cc(C(=O)Nc4cccc(C(F)(F)F)c4)ccc3C)cn2)cc(N2CCNCC2)n1` gave POLK inh -5%, Pol iota inh -6%, POLB inh 40µM*, Pol eta inh 40µM* and PI5P4K alpha inh inconclusive.
For O=C(NCC1CCCO1)c1ccc(Cn2c(=S)[nH]c3ccccc3c2=O)cc1 (configuration not stated) the results were POLK inh -20%, Pol iota inh 110%, POLB inh -2%, Pol eta inh 7%, PI5P4K alpha inh 2 and 12-LOX inh -21%.
C[C@@](N)(C(=O)O)c1ccc(P(=O)(O)O)cc1 was read as POLK inh -13%[19.4 µM] and 12-LOX inh 13µM*.
For Cc1cc(NS(=O)(=O)c2ccc(NC(=S)NC(=O)c3ccc(F)cc3)cc2)no1 the results were POLK inh -8%, Pol iota inh 95%, POLB inh 0%, Pol eta inh 2%, PI5P4K alpha inh -4 and 12-LOX inh 25µM*.
For COC(=O)Cc1ccc(NC(=S)Nc2ccccn2)cc1 the results were POLK inh -6%, Pol iota inh 28%, POLB inh -1%, Pol eta inh -10%, PI5P4K alpha inh 2 and 12-LOX inh 40µM*.
`CCOC(=O)C1=C(NC(=S)NC(=O)c2ccccc2)c2ccccc2CC1(C)CC` (configuration not stated) gave POLK inh -22%, Pol iota inh 14%, POLB inh -12%, Pol eta inh -12%, PI5P4K alpha inh 1 and 12-LOX inh 16µM*.
`Cc1ccc(NC(=O)CN2C(=O)c3ccccc3Sc3ccc(C(=O)N4CCCC4)cc32)cc1` gave POLK inh -7%[60.1 µM], Pol iota inh 71µM*, POLB inh inconclusive, Pol eta inh inconclusive and 12-LOX inh inconclusive.
Screening CCOC(=O)c1[nH]c(C)c(C(=O)/C=C/c2ccc(C(=O)O)cc2)c1C returned POLK inh -14%, Pol iota inh -14%, POLB inh 39%, Pol eta inh 22µM*, PI5P4K alpha inh 2 and 12-LOX inh -15%.
